Assay [1] concerns Wnt5a (protein binding on small-molecule microarray). Kind of assay: small molecules binding Wnt5a protein – biophysical, small-molecule microarray, 635/667 nm fluorescence, primary screen (AID 1142).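 Note: fluorescence read at 667 nm with signal to noise per printed feature.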 The following applies: 635 nm fluorescence, higher = more signal.
Assay [2] can be described thus: ATP-based viability of Huh7 replicon cells – cell-based, CellTiter-Glo luminescence, basal, 48 h, cytotoxicity control for HCV replication inhibitor project, primary screen (AID 1143).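 Note: Huh7 hepatoma cells carrying a hepatitis C replication reporter with no stimulus; test concentration not given here.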 The following applies: higher = more signal, called active from +8 up or from −8 down.
The nature of assay [3]: Pseudomonas biofilm growth suppression – PAO1 strain, BacTiter-Glo luminescence, LB-PBS, primary screen (AID 1144). The following applies: P. aeruginosa PAO1 biofilm, 12 h, higher = more signal.
Assay [4] in a line: basal CRE-LacZ reporter activity in PC12 – cell-based, unstimulated, primary screen (AID 1145). The following applies: no forskolin, luminescence, 4.5 h, higher = more signal, called active from +8 up or from −8 down.
Assay [5] can be described thus: forskolin-driven CRE-LacZ activity in PC12 – cell-based, CRE-LacZ reporter, forskolin-stimulated, primary screen (AID 1146).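 Note: PC12 cells with 6xCRE LacZ reporter stimulated by forskolin 10 µM; beta-galactosidase reporter signal reflecting CREB driven transcription.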 The following applies: luminescence, 4.5 h, higher = more signal, called active from +8 up or from −8 down.
The target of assay [6] is Streptavidin (Streptomyces avidinii) (UniProt P22629). Briefly: compounds binding control protein streptavidin – biophysical, small-molecule microarray, 635/667 nm fluorescence, artefact control for SMM compound annotation, primary screen (AID 1147).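 Note: signal reflects streptavidin binding to arrayed compounds as a control protein.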 The following applies: higher = more signal.
Chain of Streptavidin (Streptomyces avidinii) (P22629 whole entry, looked up): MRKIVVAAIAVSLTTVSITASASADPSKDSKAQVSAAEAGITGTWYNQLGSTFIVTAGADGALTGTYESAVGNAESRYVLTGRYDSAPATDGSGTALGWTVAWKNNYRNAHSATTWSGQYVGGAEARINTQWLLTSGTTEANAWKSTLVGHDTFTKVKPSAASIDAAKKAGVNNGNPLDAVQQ
A short description of assay [7]: probe aInhba binding on compound microarray – biochemical, small-molecule microarray, 635/667 nm fluorescence, primary screen (AID 1148).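 Note: score merges 667nm spot fluorescence with signal-to-noise for antibody binding to printed compounds.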 The following applies: higher = more signal.
In assay [8] the target is Torsin-1A (Homo sapiens) (UniProt O14656). Briefly: TOR1A wild-type binding on microarray – cell lysate, small-molecule microarray, lysate, 635/667 nm, primary screen (AID 1149). The following applies: COS7 hTOR1A-WT lysate, 635 nm fluorescence, higher = more signal.
Chain of Torsin-1A (Homo sapiens) (O14656 whole entry, looked up): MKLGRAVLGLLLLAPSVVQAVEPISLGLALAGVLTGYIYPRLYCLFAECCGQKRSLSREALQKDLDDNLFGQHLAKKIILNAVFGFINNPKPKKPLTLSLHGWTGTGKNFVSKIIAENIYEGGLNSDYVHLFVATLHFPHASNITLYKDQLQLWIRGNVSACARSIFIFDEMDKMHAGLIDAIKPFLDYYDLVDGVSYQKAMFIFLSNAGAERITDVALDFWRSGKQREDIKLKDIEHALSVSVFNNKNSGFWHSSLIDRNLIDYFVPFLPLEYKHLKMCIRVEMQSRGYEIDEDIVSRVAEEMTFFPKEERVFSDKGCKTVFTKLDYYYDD
For assay [9] the target is unchanged. Kind of assay: torsin A mutant lysate binding on microarrays – cell lysate, small-molecule microarray, COS7 lysate, 635/667 nm fluorescence, primary screen (AID 1150).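 Note: score pools 667 nm emission and signal to noise measuring lysate protein binding.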 The following applies: COS7 hTOR1A mutant lysate, 635 nm fluorescence, higher = more signal.
Assay [10] has as its system Sonic hedgehog protein (Shh). Briefly: Sonic hedgehog microarray binding compounds – biochemical, small-molecule microarray, 635/667 nm fluorescence, primary screen (AID 1151).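 Note: Shh protein binding to compounds spotted on small-molecule microarray slides; score combines spot fluorescence intensity with signal-to-noise across triplicate slides.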 The following applies: 635 nm fluorescence, higher = more signal.

SMILES strings stand for the structures. Active and inactive are the calls of the source. Unless noted, the rule behind the calls is not given here.

Consider `C#CCCCON=C1[C@H]2CCn3c(=O)n(-c4ccccc4)c(=O)n3[C@H]2[C@H](O)[C@@H]2O[C@H]12`, for which the composite z-score is 0.0823 in assay [1]; -0.126 in [6]; -0.23 in assay [7]; 0.494 in the assay with Torsin-1A (Homo sapiens) [8]; 1.27 with Torsin-1A (Homo sapiens) [9]; 0.504 in [10]. The z-score in assay [2] is -0.146 (inactive); in assay [3], 0.423 (inactive); in assay [4], -0.112 (inactive); in assay [5] it was 0.462 (inactive).

With `CC(C)=NOC[C@@H](C)[C@H](OCc1ccccc1)C(C)C`, the composite z-score is -0.437 in [1]; 0.0253 in [6]; -0.128 in assay [7]; -0.522 in the assay with Torsin-1A (Homo sapiens) [8]; -0.31 with Torsin-1A (Homo sapiens) [9]; -0.448 in [10]. The z-score is 0.563 (inactive) in assay [2], -0.181 (inactive) in assay [3], 1.17 (inactive) in assay [4] and 0.112 (inactive) in [5].

Regarding `COc1ccc(COC(=O)NN=C2C[C@@H](O)[C@@H](O)[C@@H]3[C@@H]4C(=O)N(c5ccc(F)cc5F)C(=O)[C@@H]4CC[C@H]23)cc1`, the composite z-score is 0.118 in assay [1]; 1.19 in assay [6]; -0.0719 in [7]; -0.309 in the assay with Torsin-1A (Homo sapiens) [8]; 0.627 with Torsin-1A (Homo sapiens) [9]; -1.52 in [10]. For the same molecule, the z-score in [2] was -1.64 (inactive); in [3], -0.597 (inactive); in [4], -1.02 (inactive); in assay [5] it was 0.454 (inactive).

On to `O=C(NN=C1C[C@@H](O)[C@@H](O)[C@@H]2[C@@H]3C(=O)N(Cc4ccccc4)C(=O)[C@@H]3CC[C@@H]12)OCc1ccccc1`, for which the composite z-score in assay [1] is -0.0896; in assay [6], -0.418; in assay [7] it was -0.239; with Torsin-1A (Homo sapiens) [8], 0.815; in the assay with Torsin-1A (Homo sapiens) [9], 0.819; in assay [10], -0.0067. Moreover, the z-score in assay [2] is -0.381 (inactive); in [3] it was -0.526 (inactive); in assay [4] it was 0.248 (inactive); in assay [5], 0.121 (inactive).

In the case of `C#CCCCON=C1C[C@@H](O)[C@@H](O)[C@@H]2[C@@H]3C(=O)N(c4cccc(Oc5ccccc5)c4)C(=O)[C@@H]3CC[C@H]12`, the composite z-score was -0.591 in [1]; -0.77 in [6]; -0.191 in [7]; 0.32 in the assay with Torsin-1A (Homo sapiens) [8]; 0.855 in the assay with Torsin-1A (Homo sapiens) [9]; -1.01 in [10]. Also, the z-score was -0.593 (inactive) in assay [2], 0.0591 (inactive) in assay [3], -0.57 (inactive) in assay [4] and -0.236 (inactive) in assay [5].

Take `COc1ccc(O[C@H]2C=C[C@@H](c3ccccc3)O[C@@H]2CON=C(C)CCN2CCc3nc(-c4ccccc4)c(-c4ccccc4)cc3C2)cc1`: the composite z-score was -0.193 in [1]; 0.852 in assay [6]; -0.0719 in [7]; -0.449 in the assay with Torsin-1A (Homo sapiens) [8]; -0.199 in the assay with Torsin-1A (Homo sapiens) [9]; 0.194 in assay [10]. Further, the z-score in assay [2] is -0.203 (inactive); in assay [3], -0.18 (inactive); in assay [4], 1.62 (inactive); in assay [5], 0.703 (inactive).

With `CCOC(=O)NN=C1C[C@@H](O)[C@@H](O)[C@@H]2[C@@H]3C(=O)N(c4cccc(Oc5ccccc5)c4)C(=O)[C@@H]3CC[C@@H]12`, the composite z-score in [1] was 0.0449; in [6], -0.343; in assay [7], -0.178; in the assay with Torsin-1A (Homo sapiens) [8] it was 0.986; in the assay with Torsin-1A (Homo sapiens) [9], 0.139; in assay [10], -0.438. For the same molecule, the z-score was -1.49 (inactive) in assay [2], 0.362 (inactive) in [3], -0.201 (inactive) in assay [4] and -0.252 (inactive) in assay [5].

As for `COC(=O)[C@H]1[C@@H](O)[C@@]2(O)c3ccccc3O[C@@]2(c2ccccc2)[C@@H]1c1ccccc1`, the composite z-score is -0.113 in assay [1]; -0.419 in assay [6]; -0.0361 in [7]; -0.225 with Torsin-1A (Homo sapiens) [8]; 0.258 with Torsin-1A (Homo sapiens) [9]; 0.143 in [10]. The z-score was -0.359 (inactive) in assay [2], 0.576 (inactive) in assay [3], 1.57 (inactive) in [4] and 0.0923 (inactive) in [5].

For the molecule `O=C(C=Cc1ccc2c(c1)OCO2)c1ccc(F)cc1`, the composite z-score is 0.239 in assay [1]; 1.32 in assay [6]; 0.259 in assay [7]; 0.245 in the assay with Torsin-1A (Homo sapiens) [8]; -0.397 in the assay with Torsin-1A (Homo sapiens) [9]; 2.05 in assay [10]. Further, the z-score in [2] was -1.25 (inactive); in assay [3], 0.583 (inactive); in assay [4] it was 1.28 (inactive); in assay [5], 0.362 (inactive).

On to `O=c1n(-c2ccccc2)c(=O)n2n1CC[C@@H]1C(=NOCc3ccccc3)[C@H]3O[C@H]3[C@@H](O)[C@@H]12`, for which the composite z-score in assay [1] is 0.18; in [6], -0.445; in assay [7], -0.0695; in the assay with Torsin-1A (Homo sapiens) [8], -0.614; with Torsin-1A (Homo sapiens) [9], -0.315; in assay [10], -0.0835. In addition, the z-score in assay [2] was 0.492 (inactive); in assay [3], 0.251 (inactive); in assay [4] it was -0.385 (inactive); in [5], -0.314 (inactive).

`COc1ccc(O[C@H]2C=C[C@@H](c3ccccc3)O[C@@H]2COC(=O)CCC(C)=NOC[C@@H](O)[C@H]2O[C@@H]3OC(C)(C)O[C@@H]3[C@H]2O)cc1`: the composite z-score is 0.383 in assay [1]; 1.15 in [6]; -0.0963 in assay [7]; 0.624 with Torsin-1A (Homo sapiens) [8]; 0.891 in the assay with Torsin-1A (Homo sapiens) [9]; 1.14 in assay [10]. In addition, the z-score in [2] is -0.119 (inactive); in assay [3], -0.108 (inactive); in assay [4] it was -1.14 (inactive); in assay [5], -0.866 (inactive).

In the case of `CCN1C(=O)[C@@H]2[C@H]3C(=CC[C@@H]2C1=O)C1(OCCCO1)[C@H]1O[C@H]1[C@H]3O`, the composite z-score worked out at 0.36 in [1]; 1.13 in assay [6]; 0.0513 in assay [7]; 0.616 with Torsin-1A (Homo sapiens) [8]; 1.09 with Torsin-1A (Homo sapiens) [9]; 0.956 in [10]. The z-score in [2] is -8.11 (active); in [3], 0.291 (inactive); in assay [4], 0.196 (inactive); in [5] it was 23.3 (active).

For the molecule `CO[C@@H]1COC(=O)[C@H](CCSC)NC(=O)CC=C[C@@H](C)COC(=O)CCC[C@H]1C`, the composite z-score is -0.277 in [1]; -1.47 in assay [6]; -0.255 in assay [7]; 4.03 in the assay with Torsin-1A (Homo sapiens) [8]; 4.08 in the assay with Torsin-1A (Homo sapiens) [9]; 2.27 in assay [10]. The z-score in assay [2] was -2.75 (inactive); in [3], -0.88 (inactive); in [4], 0.341 (inactive); in assay [5], 0.85 (inactive).

Consider `CC(C)=CCCC(C)=CCON=C1C[C@@H](O)[C@@H](O)[C@@H]2[C@@H]3C(=O)N(C[C@@H]4CCCO4)C(=O)[C@@H]3CC[C@H]12`, for which the composite z-score in assay [1] is 0.24; in assay [6] it was 0.707; in [7], -0.162; with Torsin-1A (Homo sapiens) [8], 1.4; in the assay with Torsin-1A (Homo sapiens) [9], 1.33; in [10] it was 1.67. Besides, the z-score in assay [2] is -0.296 (inactive); in assay [3], 0.175 (inactive); in assay [4], -0.384 (inactive); in assay [5], 0.174 (inactive).

For the origin of these results see PubChem BioAssay.
